Results from PubChem BioAssay AID624453 (National Center for Advancing Translational Sciences (NCATS), 2012).
Calls of active or inactive are those of the source. The call rests on the fitted dose curve; in most records, active means well fitted curve in the direction sought with a large enough effect; inactive means no such curve, though single readings can be large or run the other way.

Each molecule was assayed against D(2) dopamine receptor (Homo sapiens) (UniProt P14416) (assay: HTS Assay for Allosteric Antagonists of the Human D2 Dopamine Receptor: Hit Validation in primary assay). Conditions: HEK293 TREx D2, calcium flux, dopamine EC80 antagonism; series mostly up to 41.8 µM; activity change, negative = inhibition: at the top concentration.
From the text: Dopamine receptors (DARs) are involved in the etiology and/or therapy of a number of neuropsychiatric and endocrine disorders. For instance, all receptor-based antiparkinsonian drugs work via stimulating the D2 DAR subtype whereas all FDA-approved antipsychotic agents are antagonists of this receptor. […] There are three different types of allosteric modulators that we are seeking, two of which will stimulate or augment receptor signaling, allosteric agonists and potentiators, while the third, allosteric antagonists, will attenuate receptor signaling. The present primary screening assay measures compound antagonism after an EC80 addition of dopamine by tracking calcium flux in a […], inducible Hek293 Trex D2 cell line. NIH Chemical Genomics Center [NCGC] NIH Molecular Libraries Probe Centers Network [MLPCN] MLPCN Grant: NS064831 Assay Submitter (PI): David Sibley
Freshly passaged cells are plated in 1536 well black, clear bottom plates at a density of 4000 cells/well in 3 ul of complete media containing 1x tetracycline inducer. After an overnight incubation at 30 C in 5% CO2, cells are loaded with 2 ul of the no wash Calcium Assay Kit (ABD Bioquest) and incubated at room temperature for 30 to 90 minutes before it's read.

Sequence of D(2) dopamine receptor (Homo sapiens) (P14416 whole entry, looked up): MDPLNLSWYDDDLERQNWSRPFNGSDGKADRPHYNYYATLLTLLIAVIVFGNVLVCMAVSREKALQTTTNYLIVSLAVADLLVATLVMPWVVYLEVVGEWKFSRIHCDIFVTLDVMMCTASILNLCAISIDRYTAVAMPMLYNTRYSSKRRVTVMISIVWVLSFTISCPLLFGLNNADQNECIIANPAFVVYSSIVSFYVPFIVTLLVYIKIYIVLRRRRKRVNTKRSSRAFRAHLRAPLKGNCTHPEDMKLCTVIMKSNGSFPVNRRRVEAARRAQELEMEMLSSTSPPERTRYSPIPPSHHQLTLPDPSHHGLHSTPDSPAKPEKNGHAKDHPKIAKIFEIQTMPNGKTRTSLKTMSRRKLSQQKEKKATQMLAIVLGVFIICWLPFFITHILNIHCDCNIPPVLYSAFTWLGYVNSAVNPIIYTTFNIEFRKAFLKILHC

Activity change, negative = inhibition, inactive:
CCCCNc1ccc(C(=O)OCCN(C)C)cc1 7.23%
CC(C)c1c(O)ccc2c1CCC1[C@@](C)(C=O)CCC[C@@]21C (some centres not stated) 35.8%
Cc1cc(C)nc(NS(=O)(=O)c2ccc(N)cc2)n1 15.7%
CC(CCC(=O)O)C1CCC2C3CC[C@H]4CC(O)CC[C@@]4(C)C3CC[C@@]12C (some centres not stated) 2.2%
CC(=O)OC1CC2C(C)(C)C(O)CC(O)[C@@]2(C)C2CC[C@@]3(C)C(=CC(=O)OC3c3ccoc3)[C@]12C (some centres not stated) 15.4%
CC1=CC(=O)c2ccccc2C1=O 28%
NS(=O)(=O)c1cc(C2(O)NC(=O)c3ccccc32)ccc1Cl (configuration not stated) 27.7%
O=C(OCc1ccccc1)c1ccccc1 18.9%
CC(C)(C)NCC(O)c1cc(O)cc(O)c1 (configuration not stated) 20.4%
CCCCCCCCCCCC1=C(O)C(=O)C=C(O)C1=O 42.8%
COc1cc(OC)c2ccc(=O)oc2c1 27%
C[C@]12CCC3c4ccc(OS(=O)(=O)O)cc4CCC3C1CCC2=O (some centres not stated) 28.3%
NCC1O[C@@H](OC2C(N)C[C@H](N)[C@@H](O[C@H]3OC(CO)C(O)C(N)C3O)C2O)C(N)C(O)C1O (some centres not stated) 40.9%
CC1OC(OC2C(CO)OC(OC3C(CO)OC(O)C(O)C3O)C(O)C2O)C(O)C(O)C1NC1C=C(CO)C(O)C(O)C1O (configuration not stated) -16.7%
COc1ccc(-c2c(O)c3c(OC)c4c(cc3oc2=O)OC(C)(C)C=C4)cc1 34.9%
COc1ccc2cc3[n+](cc2c1OC)CCc1cc2c(cc1-3)OCO2 40.3%
O=C(O)c1cc(=O)c2ccccc2[nH]1 -4.72%
